# In PubChem BioAssay:
# The source made the active and inactive calls. Unless noted, how the calls were made is not given here.
# Experiments:
# [1] = resazurin metabolic signal in HepG2 cells – cell-based, resazurin fluorescence, 24 h, PK04 Diversity Set, profiling panel (AID 1172); details: HepG2 viability, higher = more signal
# [2] = budding yeast growth changes without added modifier – OD600, strain BY4716, 24 h, basal condition, primary screen (AID 1173); details: S. cerevisiae BY4716 growth, OD600, 24 h; higher = more signal, called active from +8 up or from −8 down
# [3] = viability profiling in MM1S myeloma cells – cell-based, resazurin fluorescence, basal, 24 h, PK04 Diversity Set, profiling panel (AID 1174); details: higher = more signal, called active from +8 up or from −8 down;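 further: MM1S multiple myeloma cell line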
# [4] = target: Dihydroorotate dehydrogenase (quinone), mitochondrial (Plasmodium falciparum (isolate 3D7)) (UniProt Q08210); assay: inhibition of P. falciparum DHODH – biochemical, C-terminal His tag, absorbance 600 nm, primary screen (AID 1175); details: PfDHODH enzyme, DCIP absorbance 600 nm; higher = more signal, called active from +8 up or from −8 down;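 further: recombinant parasite enzyme with a five histidine tag at its C terminus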
# [5] = inhibition of PAO1 biofilm formation – strain PAO1, LB-PBS medium, absorbance 600 nm, primary screen (AID 1176); details: P. aeruginosa PAO1 growth/biofilm, A600, 12 h; higher = more signal
# [6] = growth modulation of vineyard yeast isolate – strain RM11-1a, OD600, basal, 24 h, primary screen (AID 1177);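 further: cultures grown under basal conditions with no added stressor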; details: S. cerevisiae RM11-1a growth, OD600, 24 h; higher = more signal, called active from +8 up or from −8 down
# [7] = growth of efflux-deficient E. coli DRC39 – strain DRC39, OD650, 24 h, E. coli filamentation inducers, primary screen (AID 1178);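 further: growth measured as culture turbidity by optical density at 650 nm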; details: E. coli DRC39 acrAB, higher = more signal, called active from +8 up or from −8 down
# [8] = growth of efflux-deficient E. coli DRC39 – strain DRC39, OD650, 48 h, E. coli filamentation inducers, primary screen (AID 1179);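 further: screen aims at cell division blockers that make cells filament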; details: E. coli DRC39 delta-acrAB growth, higher = more signal, called active from +8 up or from −8 down
# [9] = viability profiling in RPMI8226 myeloma cells – cell-based, resazurin fluorescence, basal, 24 h, PK04 Diversity Set, profiling panel (AID 1180); details: higher = more signal;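 further: RPMI8826 multiple myeloma cell line at 5000 cells per well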
# [10] = target: E3 ubiquitin-protein ligase XIAP (Homo sapiens) (UniProt P98170); assay: small molecules binding XIAP protein – biophysical, small-molecule microarray, fluorescence 635 nm, primary screen (AID 1181); details: higher = more signal;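 further: score merges 667 nm emission and signal to noise over triplicate slides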
# [11] = system: XIP peptide (Xip251-270) binding; assay: XIP fragment 251-270 binding compounds – biochemical, small-molecule microarray, fluorescence 635/667 nm, 0.1 µg/mL protein, primary screen (AID 1182); details: fluorescent protein binding, 635 nm, higher = more signal, called active from +8 up or from −8 down
# XIP peptide (Xip251-270) = assay: compounds binding XIP fragment 251-270 – biochemical, small-molecule microarray, fluorescence 635/667 nm, 0.5 µg/mL protein, primary screen (AID 1183); details: fluorescence 635 nm, higher = more signal
# [12] = blood-stage malaria parasite viability loss – strain 3D7, DAPI fluorescence, 100 nL, primary screen (AID 1184);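 further: parasites grown inside human red blood cells in medium with human serum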; details: P. falciparum 3D7 growth, 3 d, higher = more signal
# [13] = target: Homeobox protein Hox-A13 (Mus musculus) (UniProt Q62424); assay: disruptors of Hoxa13 oligonucleotide interaction – biochemical, fluorescence polarization, labeled oligonucleotide, primary screen (AID 1185); details: Hoxa13:DNA binding, 15 min, higher = more signal, called active from +8 up or from −8 down
# [14] = blockers of DNA damage checkpoint Chk1 activation – imaging, HeLa, hydroxyurea, phospho-Chk1 antibody, percent positive cells, primary screen (AID 1186); details: hydroxyurea-induced phospho-Chk1 immunofluorescence imaging, higher = more signal
# [15] = blockers of DNA damage checkpoint Chk1 activation – imaging, HeLa, hydroxyurea, phospho-Chk1 nuclear intensity, primary screen (AID 1187); details: hydroxyurea-induced phospho-Chk1 immunofluorescence imaging, higher = more signal
# Chain of E3 ubiquitin-protein ligase XIAP (Homo sapiens) (P98170 whole entry, looked up, the tested form may be a part): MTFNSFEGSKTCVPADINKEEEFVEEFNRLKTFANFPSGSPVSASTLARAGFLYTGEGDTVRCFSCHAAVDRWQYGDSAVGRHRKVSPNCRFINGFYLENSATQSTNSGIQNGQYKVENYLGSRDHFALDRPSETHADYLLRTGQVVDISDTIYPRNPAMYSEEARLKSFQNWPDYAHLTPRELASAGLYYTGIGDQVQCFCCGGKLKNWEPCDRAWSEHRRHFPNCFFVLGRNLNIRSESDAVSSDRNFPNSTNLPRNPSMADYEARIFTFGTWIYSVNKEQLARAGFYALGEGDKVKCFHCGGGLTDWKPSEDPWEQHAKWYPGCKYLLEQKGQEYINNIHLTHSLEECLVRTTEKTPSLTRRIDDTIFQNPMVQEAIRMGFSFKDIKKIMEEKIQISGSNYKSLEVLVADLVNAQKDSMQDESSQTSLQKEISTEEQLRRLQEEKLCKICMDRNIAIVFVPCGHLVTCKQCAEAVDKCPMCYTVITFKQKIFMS
# Chain of Dihydroorotate dehydrogenase (quinone), mitochondrial (Plasmodium falciparum (isolate 3D7)) (Q08210 whole entry, looked up): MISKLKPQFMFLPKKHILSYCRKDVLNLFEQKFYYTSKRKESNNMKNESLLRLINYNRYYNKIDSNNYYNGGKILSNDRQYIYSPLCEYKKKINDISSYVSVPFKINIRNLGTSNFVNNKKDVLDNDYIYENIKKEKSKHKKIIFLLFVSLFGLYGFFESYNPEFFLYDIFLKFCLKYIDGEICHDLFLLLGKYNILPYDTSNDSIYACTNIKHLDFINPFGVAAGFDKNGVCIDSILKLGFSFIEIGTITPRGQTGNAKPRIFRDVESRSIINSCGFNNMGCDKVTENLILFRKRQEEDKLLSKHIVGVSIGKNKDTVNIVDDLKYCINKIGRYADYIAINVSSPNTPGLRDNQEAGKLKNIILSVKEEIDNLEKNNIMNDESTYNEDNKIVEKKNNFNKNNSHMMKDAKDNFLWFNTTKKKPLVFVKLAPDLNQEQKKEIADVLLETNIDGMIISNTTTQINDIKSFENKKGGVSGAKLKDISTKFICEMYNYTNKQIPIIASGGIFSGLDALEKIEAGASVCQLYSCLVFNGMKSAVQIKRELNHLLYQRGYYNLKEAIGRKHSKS
# Chain of Homeobox protein Hox-A13 (Mus musculus) (Q62424 whole entry, looked up): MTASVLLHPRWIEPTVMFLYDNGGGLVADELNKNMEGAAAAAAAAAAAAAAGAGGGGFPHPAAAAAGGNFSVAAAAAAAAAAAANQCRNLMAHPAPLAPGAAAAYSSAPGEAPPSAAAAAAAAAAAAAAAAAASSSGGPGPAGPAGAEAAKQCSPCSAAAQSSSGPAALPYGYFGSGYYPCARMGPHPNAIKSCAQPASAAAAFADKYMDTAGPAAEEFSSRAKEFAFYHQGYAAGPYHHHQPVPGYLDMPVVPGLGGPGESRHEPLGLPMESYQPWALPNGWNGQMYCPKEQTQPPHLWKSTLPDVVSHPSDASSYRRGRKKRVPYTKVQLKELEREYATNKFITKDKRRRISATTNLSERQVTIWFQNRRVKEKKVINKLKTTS
Compound,z-score [1],z-score [2],z-score [3],composite z-score [4],z-score [5],z-score [6],z-score [7],z-score [8],z-score [9],composite z-score [10],composite z-score [11],composite z-score (XIP peptide (Xip251-270)),z-score [12],z-score [13],z-score [14],z-score [15]
Cc1ccc(C(C)CC(O)C2C=CC3C(=O)N(c4ccccc4)C(=O)C3N2Nc2ccc([N+](=O)[O-])cc2)o1 (centres undefined),0.836,0.124 (inactive),-0.171 (inactive),-0.071 (inactive),1.14 (inactive),0.315 (inactive),-0.975 (inactive),0.178 (inactive),0.263,0.152,0.099 (inactive),0.839,-1.1,-3.75 (inactive),0.161 (inactive),0.568 (inactive)
O=C1NC(=O)C2C1C=CC(C(O)Cc1ccccc1)N2Nc1ccc(Cl)cc1Cl (centres undefined),-0.985,-7.58 (inactive),-1.56 (inactive),-0.276 (inactive),0.53 (inactive),0.181 (inactive),-0.655 (inactive),-0.603 (inactive),-1.04,0.13,0.0966 (inactive),-0.474,0.17,-5.64 (inactive),0.985 (inactive),1.09 (inactive)
O=C1OCCC/C=C\[C@H]2OC34C=CCN(Cn5nnc6ccccc65)C(=O)[C@H]3N(CCO)C(=O)[C@@H]4C12 (some centres undefined),-0.345,-0.0322 (inactive),0.158 (inactive),1.16 (inactive),0.469 (inactive),0.821 (inactive),0.254 (inactive),-0.146 (inactive),0.0966,0.213,-0.0143 (inactive),0.96,-1.18,-4.72 (inactive),0.0428 (inactive),0.371 (inactive)
CC(C)(C)OC(=O)CC[C@]1(C(=O)O)N=C(c2ccc(OCCCO)cc2)O[C@H]1c1ccccc1N=[N+]=[N-],0.144,-0.278 (inactive),-1.32 (inactive),-0.533 (inactive),0.286 (inactive),-0.715 (inactive),0.0508 (inactive),0.49 (inactive),0.056,0.0989,1.25 (inactive),0.907,-0.164,-5.39 (inactive),0.0751 (inactive),-0.136 (inactive)
NCCCCCNC(=O)[C@@H]1C[C@@H]2C(=O)N[C@@H](Cc3ccccc3)C(=O)N2[C@@H]1c1cccc(OCCO)c1,-0.837,1.04 (inactive),-0.104 (inactive),0.251 (inactive),0.174 (inactive),0.606 (inactive),-0.297 (inactive),-0.457 (inactive),-0.603,0.416,0.251 (inactive),0.595,0.304,-4.39 (inactive),-0.143 (inactive),-0.223 (inactive)
C=C(CCCC)C(=O)CC[C@H](OC(=O)c1cccnc1)c1ccccc1OCCO,0.619,-0.716 (inactive),-2.19 (inactive),-0.363 (inactive),-0.317 (inactive),-1.61 (inactive),0.836 (inactive),-0.0762 (inactive),-2.29,0.0374,0.0328 (inactive),0.222,-3.02,-5.25 (inactive),-1.12 (inactive),-0.27 (inactive)
Cc1ccc(S[C@]2(C(=O)NCCN3CCOCC3)CC(=O)N(Cc3ccccc3)[C@@H]2c2ccc(CO)cc2I)cc1,-0.396,-3.23 (inactive),-2.91 (inactive),-4.58 (inactive),0.422 (inactive),-1.71 (inactive),0.359 (inactive),-0.46 (inactive),-2.02,-0.152,0.302 (inactive),0.0473,-1.44,-1.69 (inactive),-0.0659 (inactive),0.184 (inactive)
CCOC(=O)C1=CCC(c2ccccc2)N(S(=O)(=O)CC[Si](C)(C)C)C1 (centres undefined),1.17,-1.48 (inactive),0.406 (inactive),0.49 (inactive),-0.461 (inactive),-0.0286 (inactive),-0.117 (inactive),1.05 (inactive),0.681,-0.192,-0.0447 (inactive),0.113,-0.391,-2.31 (inactive),-0.262 (inactive),0.0088 (inactive)
COC(=O)[C@@]1(Cc2ccc(OC)cc2)[C@H]2c3cc(C(=O)N(C)C)n(Cc4cccc5ccccc45)c3C[C@H]2CN1C(=O)c1ccccc1,-1.75,0.897 (inactive),-2.01 (inactive),-3.49 (inactive),2.31 (inactive),0.872 (inactive),-0.353 (inactive),-0.999 (inactive),-2.66,0.101,0.237 (inactive),0.822,-1.61,-4.2 (inactive),0.0329 (inactive),-0.19 (inactive)
